Only some compounds are listed: those with a hit (about 19% of all), similar ones and a draw of the others.
HT1080 IDH1KD tx: HT-1080 IDH1 knockdown cell toxicity (counter line); 360,000 compounds, 2% hits; HT-1080 IDH1 knockdown viability, ATP luminescence, 48 h; AID 686971; Potency, µM (titrated, usually from 46.1 µM), for inactives: at the top dose activity, negative = toxicity, most hits filed as cytotoxic;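 note: potency is the fitted concentration of half-maximal effect; 0% = DMSO wells and -100% = cell-free medium wells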
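Luminescent ATP read-out (CellTiter-Glo, 10 min at room temperature) after 48 h compound exposure at 37 °C gave viability of IDH1-knockdown HT-1080 cells. Activity was normalised to DMSO and cell-free wells, then fitted as concentration-response curves.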
IL1B secr inh: inflammasome signaling inhibition, IL-1 beta readout. THP-1 LPS/ATP IL-1B secretion, AlphaLISA, 16 h; active compounds read low. activity change, % at 57.5 µM. 360,000 compounds, 4.7% hits. AID 743279; in the data active = activity change below about -50%; inconclusive = mostly about -30% to -49%
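THP-1 cells pretreated 1 hr with compounds (up to 57.5 uM final), then stimulated with LPS (250 ng/mL final) plus ATP (1.25 mM final); secreted IL-1B measured by AlphaLISA after 16 hr, decreased signal indicating inhibition.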
DT40 TDP1 CPT: DT40-hTDP1 cell growth loss with CPT | chicken DT40 Tdp1-/-;hTDP1 cells + 20 nM CPT, ATP luminescence, 48 h | Potency, µM (series often up to 46.2 µM), without a hit: at the highest dose activity change, negative = growth inhibition, most hits filed as inhibitors | 420,000 compounds, 12% hits; note: potency is the fitted concentration of half-maximal effect; nearly all actives have a fitted effect of over 55% in size
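Chicken DT40 Tdp1-/- cells stably complemented with human TDP1 were seeded at 400 cells/well in medium containing 20 nM camptothecin, exposed to pin-transferred compounds, and grown at 37 °C for at least 48 hr. Viability was read as ATP luminescence.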
DT40 TDP1 no CPT: qHTS for Inhibitors of human tyrosyl-DNA phosphodiesterase 1 (TDP1): qHTS in cells in absence of CPT; Potency, µM (series often up to 46.2 µM), for the others: at the top dose activity change, negative = growth inhibition, usual class: inhibitors; DT40 Tdp1-/- hTDP1 cells, no CPT, ATP luminescence, 48 h; 420,000 compounds, 15% hits; note: potency is the fitted concentration of half-maximal effect; nearly all actives have a fitted effect of over 55% in size
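Stably hTDP1-transfected Tdp1-null chicken DT40 cells were treated with library compounds minus camptothecin and grown for at least 48 hr at 37 °C, after which cellular ATP was quantified by luminescence.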
HT1080NT lethal: kills 2HG-producing HT-1080-NT fibrosarcoma cells; HT-1080-NT fibrosarcoma viability, CellTiter-Glo ATP luminescence, 48 h; Potency, µM (top dose mostly 46.1 µM), inactives show at the top dose activity, negative = less viability, hits mostly cytotoxic; 360,000 compounds, 1.6% hits; AID 686970;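 note: NT is the 2HG producing partner of a matched IDH1 knockdown line; potency is the fitted concentration of half-maximal effect; 0% = DMSO-treated cells and -100% = media-only wells without cells; nearly all actives have a fitted effect of over 55% in size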
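Compounds were tested in concentration-response format on HT-1080-NT cells for 48 hours at 37 degrees C. Cell viability came from CellTiter-Glo luminescence; curves were classified by r2, response magnitude and activity.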
* hit, by the source's call; ? = inconclusive; nt = no result shown; [ ] = dose if it differs, or a comment. Unless noted, calls come from the whole dose curve; as a rule, active = well fitted curve in the direction sought with a large enough effect; inconclusive = small, poorly fitted or top-dose-only effect, or another doubt; inactive = no such curve, though single readings can be large; an effect the other way counts as inactive or inconclusive. Unless noted, % is set by controls: 0 for no effect and ±100 for the full control effect.

SMILES	HT1080 IDH1KD tx	IL1B secr inh	DT40 TDP1 CPT	DT40 TDP1 no CPT	HT1080NT lethal
Cc1ccc(C(C)C)c(OCC(=O)Nc2ccc3c(c2)nc(CCN2CCCCC2)n3C)c1	16µM*	-80*	?	?	21µM*
CCN1/C(=C/c2cccc[n+]2C)Sc2ccc(OC)cc21	?	?	2.6µM*	2.3µM*	?
CCOC(=O)Cn1c(=O)oc2cc(S(=O)(=O)NCCc3ccc(OCC)c(OCC)c3)ccc21	-1%	40	-22%	?	-4%
C[C@@]12CCC3c4ccc(OS(=O)(=O)O)cc4CCC3C1CCC2O (stereo partly drawn)	nt	nt	1%	-3%	nt
COCCNC(=O)c1ccc(CS(=O)(=O)c2cccc(C(F)(F)F)c2)o1	7%	29	-19%	23%	0%
Cn1cc(C(=O)NCc2ccc(Cl)cc2)c(=O)c2cc(S(=O)(=O)N3CCOCC3)ccc21	0%	30	-26%	?	0%
C[C@@H]1C=C(C(=O)NCc2nc3ccccc3[nH]2)O[C@H](OCc2ccc(CO)cc2)C1	-5%	0	16µM*	?	-22%
Cc1ccc2cccc(OCC(=O)N(C)CC(=O)Nc3ccc(F)cc3)c2n1	-7%	-6	-20%	-8%	0%
COc1ccccc1CC(=O)Nc1ccc(-c2nnc(-c3ccco3)o2)cc1	-2%	?	?	16µM*	0%
CC1CN(Cc2cccn2-c2ncccn2)Cc2cc(Cl)ccc2O1 (stereo not drawn)	nt	nt	14%[9.04 µM]	?	nt
CCc1ccc(C(=O)COC(=O)c2cnccn2)cc1	6%	11	-10%	3%	13%
CC(=O)Nc1cc(-c2cccc(C(=O)N(C)C)c2)cn2c(-c3ccc(F)cc3)cnc12	-21%	nt	?	?	-14%
COC(=O)c1ccc(Sc2nnnn2-c2ccccc2)c([N+](=O)[O-])c1	?	-10	16µM*	23µM*	?
CCCn1c(CCC(=O)Nc2cc(Cl)c(OC)cc2OC)nc2cccnc21	nt	nt	?	16µM*	nt
CCC(=O)N1CCc2cc(Br)cc(S(=O)(=O)CCC(=O)NCc3ccc(C)cc3)c21	nt	nt	1%	0%	nt
C/C(=N\NC(=S)NCc1ccccc1)c1cccc(Br)c1	?	-14	15µM*	21µM*	-23%
Oc1ccc(C2C[C@H]3CC[C@@H]2C3)cc1O (stereo partly drawn)	?	-23	12µM*	?	?
CSC1=C(C#N)C(c2sccc2C)CC(=O)N1 (stereo not drawn)	-6%	-76*	?	-25%	-26%
C/C(CCc1oc2c(Br)cc(Br)cc2c1-c1ccc(C)o1)=N\O	-29%	11	16µM*	18µM*	-18%
COC(=O)c1sc(NC(=O)COc2c(C)cccc2C)nc1C	-1%	34	-14%	12µM*	-1%
O=C1CSC(=S)N1N=Cc1ccccc1O	7%	10	?	9.2µM*	3%
COc1ccc(-c2c([C@H]3[C@H]4C=CC[C@@H](C)[C@@H]4C(=O)N3Cc3ccccc3)ccc3ccccc23)cc1	?	-10	10µM*	10µM*	?
CC(C)(C)CN1CCN(Cc2c[nH]c3ccccc23)CC1CCO (stereo not drawn)	-6%	-23	8.2µM*	8.2µM*	2%
CC(=O)N1c2ccc(S(=O)(=O)N3CCC(C(=O)N4CCC(C)CC4)CC3)cc2CC1C (stereo not drawn)	-4%	?	?	?	-1%
CCOc1ccccc1C(=O)N[C@H](C(=O)OCc1cc(=O)oc2cc(C)ccc12)C(C)C	-23%	-55*	6.5µM*	16µM*	-19%
SMILES	HT1080 IDH1KD tx	IL1B secr inh	DT40 TDP1 CPT	DT40 TDP1 no CPT	HT1080NT lethal
C=CCOc1cccn2c(N(C=O)Cc3ccccc3)c(CC)nc12	2%	31	13µM*	12µM*	8%
CC(C)(C)CN1CCNC[C@H]1Cc1cccc2ccccc12	2%	?	?	?	1%
Cc1cc(C)c(NC(=S)NC(=O)c2ccc(-c3ccccc3)cc2)c(C)c1	-15%	-17	?	21µM*	-6%
Cc1ccc(C(C)C)c(OCC(=O)NNC(=O)Nc2ccccc2)c1	-15%	-76*	-29%	?	?
CS(=O)(=O)N1CCCC(c2nc(-c3ccc(S(=O)(=O)NCc4ccccc4)cc3)no2)C1 (stereo not drawn)	?	0	13µM*	10µM*	?
CCOc1cc(C2C(C(=O)OCC(C)C)=C(C)N=C3SCCC(=O)N32)ccc1OC(C)=O (stereo not drawn)	-11%	6	-5%	-17%	-3%
CCc1ccccc1NC(=O)CSC1=Nc2ccccc2C2=NC(Cc3ccccc3)C(=O)N12 (stereo not drawn)	nt	nt	16µM*	?	nt
COCC(=O)N1CCC2(CCN(Cc3ccc(C#N)cc3)CC2)CC1	nt	nt	11%	-13%	nt
NS(=O)(=O)c1ccc(CCNC(=O)C(=O)NCC2OCCN2S(=O)(=O)c2ccc(F)cc2)cc1 (stereo not drawn)	?	24	0%	11%	?
O=C(O)CCCCCCCCc1cn(Cc2ccc(C(=O)c3ccccc3)cc2)nn1	4.6µM*	74	3.7µM*	4.1µM*	3.7µM*
O=C(COC(=O)CNC(=O)c1ccc(-c2ccccc2)cc1)NCc1ccco1	0%	1	-11%	-21%	5%

Assay outcomes (PubChem BioAssay)
